# Where “and” joins values, the source holds several entries; their conditions need not be identical. Equal entries are not always repeated. Results filed as inconclusive are left out. Values without a mark were called inactive. Calls of active or inactive are those of the source. Calls come from the whole dose curve.
# Assay: qHTS assay for small molecules that induce genotoxicity in human embryonic kidney cells expressing luciferase-tagged ATAD5 - cell viability (AID 651634); note: nearly all actives have a fitted effect of over 25% in size
# Settings: HEK293T ATAD5-luc cells viability, CellTiter-Fluor, 15.5 h; series mostly up to 83.3 µM; activity, negative = cytotoxicity: at the top concentration
# Description: National Center for Advancing Translational Sciences [NCATS]
# NIH Chemical Genomics Center [NCGC]
# U.S. Environmental Protection Agency [EPA]
# National Institutes of Environmental Health Sciences [NIEHS]
# National Toxicology Program [NTP]
# U.S. Food and Drug Administration [FDA]
# Enhanced Level of Genome Instability Gene 1 (ELG1; human ATAD5) protein levels increase in response to various types of DNA damage. Using a luciferase reporter-gene tagged with ElG1, a cell-based assay [developed by Kyungjae Myung, NHGRI, NIH] was used to measure the induction of ATAD5 in human embryonic kidney cells (HEK293T). So, increase in luciferase activity can be used to identify the compounds that cause genetic stress. In addition to genotoxicity, these cells were also used to test for cytotoxicity by measuring the protease activity within live cells.
# Tox21 Assay Protocol Summary:
# For cytotoxicity screening, 2,000 cells in 5 uL/well were dispensed into white, solid-bottom 1536-well plates using a Multidrop Combi (Thermo Scientific) dispenser. Following transfer of 23 nL compound or DMSO vehicle by a pin tool, the plates were incubated 15.5 hr at 37C and 5% CO2. 1 ul CellTiter-Fluor reagent (Promega, Madison, WI) was then added to each plate and following 30 min incubation at 37C, fluorescence intensity was quantified on a ViewLux CCD-based plate reader.
# % is set by controls: 0 for no effect and ±100 for the full control effect; potency is the fitted concentration of half-maximal effect.
Structure (SMILES),"activity, negative = cytotoxicity",Potency
C1CC(COCC2CO2)CCC1COCC1CO1 (stereo not given),23.8%,
CSc1ccc2c(c1)N(CCC1CCCCN1C)c1ccccc1S2 (stereo not given),,29.8 µM (active) and 68.3 µM (active)
C/C=C/C=N/NC(=O)c1ccncc1,9.67%,
Cc1oc(-c2ccccc2)nc1CCOc1ccc(C[C@H](Nc2ccccc2C(=O)c2ccccc2)C(=O)O)cc1,,54.5 µM (active)
Clc1ccccc1CN1CCc2sccc2C1,-9.48%,
COc1cccc(CCc2ccccc2OCC(CN(C)C)OC(=O)CCC(=O)O)c1 (stereo not given),29.2%,
O=Cc1ccc(F)cc1,16.8%,
O=C(Nc1ccc(Cl)c(Cl)c1)c1cc(Cl)cc(Cl)c1O,,4.86 µM (active)
Cc1ccc2ccc3cccc4ccc1c2c34,22.2%,
Cc1cc2c(C(C)C)c(O)c(O)c(C=O)c2c(O)c1-c1c(C)cc2c(C(C)C)c(O)c(O)c(C=O)c2c1O,,13.3 µM (active)
CNC(=S)NN,2.03%,
Nc1cc(Cl)c([N+](=O)[O-])cc1O,,68 µM (active)
CCN(CC)CCSC(=O)C(c1ccccc1)c1ccccc1,,inactive
CN1CCN(C2Cc3ccccc3Sc3ccc(Cl)cc32)CC1 (stereo not given),-26.2%,
CSc1c(Cl)c(Cl)c(Cl)c(Cl)c1Cl,-11.5%,
CC(C)c1cccc(C(C)C)c1N1C(=O)c2ccc(O)cc2C1=O,238%,
COCC(=O)O[C@]1(CCN(C)CCCc2nc3ccccc3[nH]2)CCc2cc(F)ccc2[C@@H]1C(C)C,,10.6 µM (active)
C=C(C)C(=O)OCCC[Si](Cl)(Cl)Cl,11.5% [at 95.3 µM],
CCC(C)(C)c1cc(O)c(C(C)(C)CC)cc1O,,48.6 µM (active)
C[Si](C)(C)Cl,-4.45%,

Structure (SMILES),"activity, negative = cytotoxicity",Potency
O=C(O)CCn1c2c(c3ccccc31)C[C@H](NS(=O)(=O)c1ccc(F)cc1)CC2,5.24%,
CNC(=O)c1cc(Oc2ccc(NC(=O)Nc3ccc(Cl)c(C(F)(F)F)c3)cc2)ccn1,,16.8 µM (active)
COc1ccccc1OCCNCC(O)COc1cccc2[nH]c3ccccc3c12 (stereo not given),19.5%,
CC1(C)C(=O)N(Br)C(=O)N1Br,-5.84%,
CCCCCCCCCCCCCOP(=O)(O)O,9.16%,
CCCCCCCCCCCC(=O)N(CC)CC,14.6%,
CC(C)OC(=O)c1cc(C(=O)OC(C)C)cc([N+](=O)[O-])c1,33.3% [at 95.3 µM],
CCCCCCCCCC(=O)N(C)C,-5.35% [at 95.3 µM],
COC(=O)CC#N,14.4% [at 95.3 µM],
CCN1CCN(c2cc(-c3ccc(F)cc3)c3c(n2)CCCCCC3)CC1,22.8%,
CC(=O)Oc1ccc(C2(c3ccc(OC(C)=O)cc3)C(=O)Nc3ccccc32)cc1,,inactive
CCCCCCCCCCCCCCNCCO,38.4%,
CCOC(=O)[C@@](C)(N)Cc1ccc(O)c(O)c1,20.7% [at 39.1 µM],
c1cc2c3c(c1)ccc1cccc(c13)C2,11.3% [at 95.3 µM],
Oc1ccc(-c2ccccc2)c(Cl)c1,13.1%,
CN(C)CCCN1c2ccccc2CCc2ccccc21,,inactive
Cc1cc(Nc2ccc(O)cc2)ccc1N,,27.2 µM (active)
CN(C)c1ccc(N=Nc2ccccc2C(=O)O)cc1,,54.5 µM (active)
O=C1OC(OC(=O)c2cccnc2Nc2cccc(C(F)(F)F)c2)c2ccccc21 (stereo not given),-18.7%,
CC(=O)OC(OC(C)=O)c1ccc([N+](=O)[O-])o1,,62.2 µM (active)
